The values below come from PubChem BioAssay (NCI).

This is part of a sample that, as a whole, favours compounds with a hit. Of some 79,000 tested, about 15% had one in any assay. Activity calls are given as the source filed them. Rule as the data show it: active = growth inhibition above about 70%; inactive = the rest.

The first test can be described thus: NCI Yeast Anticancer Drug Screen. Data for the mec2-1 strain (AID 157). The following applies: S. cerevisiae mec2-1 strain, at 50.0 µM, active compounds read high. The gist of the method:
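Readout is yeast growth inhibition, normalised to vehicle-treated controls, in the mec2-1 strain exposed to compound.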
`O=C1NC(=S)NC(=O)C1=Cc1cc2c(cc1[N+](=O)[O-])OCO2`: the growth inhibition is -4.2% (inactive).

With `O=S(=O)(O)c1ccc(Cl)cc1`, the growth inhibition was -3.2% (inactive).

As for `CCN(CC)c1cccc(OC(=O)NC)c1`, the growth inhibition was -0.25% (inactive).

Consider `O=C1OC(Br)c2ccccc21` (stereo not given), for which the growth inhibition was -27.7% (inactive).

Regarding `CCOP(=O)(OCC)O/N=C(/c1ccccc1)C(C)C`, the growth inhibition is 4.85% (inactive).

In the case of `Cc1cc2[nH]c3c(C#N)c(OC(=O)N(C)C)c(-c4ccccc4)c(=O)n3c2cc1C`, the growth inhibition was 9.5% (inactive).

With `CC(=O)Nc1cc([As](C)(=O)O)ccc1O`, the growth inhibition was 1.75% (inactive).

As for `COc1ccc(N2CC=C(c3ccccc3)OP2(=O)N(CCCl)CCCl)cc1` (stereo not given), the growth inhibition is -4.5% (inactive).

For the compound `CC(=O)CC(C)=O.CC(=O)CC(C)=O.[Cl][Sn][c]1ccccc1`, the growth inhibition was 23.7% (inactive).

With `COP(=S)(c1ccccc1)N(C)C(=O)Oc1cccc(C(C)C)c1` (stereo not given), the growth inhibition is 30.7% (inactive).

Take `O=NNc1ccc(C(F)(F)F)cn1`: the growth inhibition is -6.95% (inactive).

As to `CC1(C)N=C(N)N=C(N)N1c1cccc(CCCCc2ccc(S(=O)(=O)F)c(Cl)c2)c1`, the growth inhibition is 99.7% (active).

For the compound `Cc1cc([N+](=O)[O-])c(N)c([N+](=O)[O-])c1`, the growth inhibition is -11.1% (inactive).

In the case of `CNC(=O)N1CN(c2ccccc2)C2(CCN(Cc3ccccc3)CC2)C1=O`, the growth inhibition was -15.8% (inactive).

In the case of `CC([OH2+])CNCCN.CC([OH2+])CNCCN.O=[N+]([O-])[O-].[Cu+2]` (stereo not given), the growth inhibition was -8.95% (inactive).

As for `[Cl][Co][Br].[NH-]CC[NH-].[NH-]CC[NH-]`, the growth inhibition is 3.95% (inactive).

Turning to `[C-]#[O+].[C-]#[O+].[C-]#[O+].[C-]#[O+].[C-]#[O+].[C-]#[O+].[C-]#[O+].[C-]#[O+].[C-]#[O+].[CH2-]C.[Co].[Co].[Co]`, the growth inhibition is 9.9% (inactive).

As for `CCOP(=O)(OCC)C(C)(C)OC(=O)NC#N`, the growth inhibition is -63.5% (inactive).

For `O=C(NC(Cl)=C(Cl)Cl)P(=O)(c1ccccc1)c1ccccc1`, the growth inhibition was -28.3% (inactive).

As to `O=NC1C(=O)NC(=O)NC1=O`, the growth inhibition was -5.85% (inactive).

`N#CC(C#N)=Cc1ccc(C=C(C#N)C#N)cc1`: the growth inhibition was -40.5% (inactive).

Take `O=S(=O)(O)C1CCC(O)C2[N-]CCCC21.O=S(=O)(O)C1CCC(O)C2[N-]CCCC21.[Ni+2]` (stereo not given): the growth inhibition was -4.3% (inactive).

For `CC(=O)Nc1cc([As](=O)(O)O)ccc1O`, the growth inhibition is 14.3% (inactive).

Take `O=[N+]([O-])c1ccc(OCc2ccc(S(=O)(=O)F)cc2Cl)c(Cl)c1`: the growth inhibition is -2.95% (inactive).

On to `CCOP(=O)(OCC)O/N=C(/C#N)c1ccccc1`, for which the growth inhibition is -6.4% (inactive).

On to `CC1(C)C(=O)/C(=N\O)C[C@@]2(C)C1=CC[C@@H]1[C@@H]2CC[C@]2(C)C(=O)/C(=N/O)C[C@@H]12`, for which the growth inhibition is -5.25% (inactive).

Consider `CC(=O)OCC1OC([Se-])C(OC(C)=O)C(OC(C)=O)C1OC(C)=O.N#CCC[PH+](CCC#N)CCC#N.[Au+]` (stereo not given), for which the growth inhibition was 6.75% (inactive).

For `c1ccc(C(c2ccccc2)C2CCNCC2)cc1`, the growth inhibition is 6.8% (inactive).

As for `O=CC1(c2ccccc2)CCNCC1`, the growth inhibition is 3.85% (inactive).

Take `CCOC(=O)/C=C1/C=C(C)CC(C)(C)C1` (tested in a mixture with another compound): the growth inhibition is -58.7% (inactive).

In the case of `O=C1OC(c2ccccc2)(c2ccccc2)C(=O)OC1(c1ccccc1)c1ccccc1`, the growth inhibition is -14% (inactive).

Consider `CCOc1ccccc1C=C(C#N)C#N`, for which the growth inhibition is 6% (inactive).

With `CC(=O)Nc1cc([As]=O)ccc1O` (stereo not given), the growth inhibition is 25.2% (inactive).

Consider `CCC1(CC)C(=O)NC(=NCCCC(N)C(=O)O)NC1=O` (stereo not given), for which the growth inhibition was -3.05% (inactive).

Consider `O=[As](c1ccccc1)(c1ccccc1)c1ccc(Br)cc1`, for which the growth inhibition is 1.25% (inactive).

As for `C[N+]1([O-])C2CCC1CC(O)C2` (stereo not given), the growth inhibition is 7.55% (inactive).

Consider `CC(Br)C(=O)C(CCN(C)C)(c1ccccc1)c1ccccc1` (stereo not given), for which the growth inhibition was -0.05% (inactive).

Consider `N#Cc1ccccn1`, for which the growth inhibition was -30.7% (inactive).

Consider `C#CC(=O)[O][Sn]([c]1ccccc1)([c]1ccccc1)[c]1ccccc1`, for which the growth inhibition is 99.1% (active).

As to `C=CCNCC(O)c1ccccc1` (stereo not given), the growth inhibition is -14.2% (inactive).

A short description of the next test: NCI Yeast Anticancer Drug Screen. Data for the sgs1 mgt1 strain (AID 161).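 Also: 0% = growth of cultures given vehicle only.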 Conditions: S. cerevisiae sgs1 mgt1 strain, at 50.0 µM, active compounds read high. The gist of the method:
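This yeast growth screen uses a strain with defined DNA-repair lesions; compound-treated growth is compared with vehicle-treated growth.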
As to `O=C1NC(=S)NC(=O)C1=Cc1cc2c(cc1[N+](=O)[O-])OCO2`, the growth inhibition is 4.4% (inactive).

`O=S(=O)(O)c1ccc(Cl)cc1`: the growth inhibition was -1.15% (inactive).

On to `CCN(CC)c1cccc(OC(=O)NC)c1`, for which the growth inhibition is -4.6% (inactive).

For `O=C1OC(Br)c2ccccc21` (stereo not given), the growth inhibition was -8% (inactive).

Take `CCOP(=O)(OCC)O/N=C(/c1ccccc1)C(C)C`: the growth inhibition is 19.9% (inactive).

On to `Cc1cc2[nH]c3c(C#N)c(OC(=O)N(C)C)c(-c4ccccc4)c(=O)n3c2cc1C`, for which the growth inhibition was -7.85% (inactive).

Take `CC(=O)Nc1cc([As](C)(=O)O)ccc1O`: the growth inhibition is 1.95% (inactive).

`COc1ccc(N2CC=C(c3ccccc3)OP2(=O)N(CCCl)CCCl)cc1` (stereo not given): the growth inhibition was -3.45% (inactive).

Take `CC(=O)CC(C)=O.CC(=O)CC(C)=O.[Cl][Sn][c]1ccccc1`: the growth inhibition is 49.6% (inactive).

Consider `COP(=S)(c1ccccc1)N(C)C(=O)Oc1cccc(C(C)C)c1` (stereo not given), for which the growth inhibition was 34.2% (inactive).

With `O=NNc1ccc(C(F)(F)F)cn1`, the growth inhibition is -17.9% (inactive).

Turning to `CC1(C)N=C(N)N=C(N)N1c1cccc(CCCCc2ccc(S(=O)(=O)F)c(Cl)c2)c1`, the growth inhibition is 99.5% (active).

`Cc1cc([N+](=O)[O-])c(N)c([N+](=O)[O-])c1`: the growth inhibition was -9.8% (inactive).

Take `CNC(=O)N1CN(c2ccccc2)C2(CCN(Cc3ccccc3)CC2)C1=O`: the growth inhibition was -15.9% (inactive).

On to `CC([OH2+])CNCCN.CC([OH2+])CNCCN.O=[N+]([O-])[O-].[Cu+2]` (stereo not given), for which the growth inhibition was 5.25% (inactive).

On to `[Cl][Co][Br].[NH-]CC[NH-].[NH-]CC[NH-]`, for which the growth inhibition was 13.9% (inactive).

Take `[C-]#[O+].[C-]#[O+].[C-]#[O+].[C-]#[O+].[C-]#[O+].[C-]#[O+].[C-]#[O+].[C-]#[O+].[C-]#[O+].[CH2-]C.[Co].[Co].[Co]`: the growth inhibition is 19.1% (inactive).

For the compound `CCOP(=O)(OCC)C(C)(C)OC(=O)NC#N`, the growth inhibition is -36.2% (inactive).

Regarding `O=C(NC(Cl)=C(Cl)Cl)P(=O)(c1ccccc1)c1ccccc1`, the growth inhibition is 10.8% (inactive).

On to `O=NC1C(=O)NC(=O)NC1=O`, for which the growth inhibition was 3.45% (inactive).

Take `N#CC(C#N)=Cc1ccc(C=C(C#N)C#N)cc1`: the growth inhibition is -15.9% (inactive).

With `O=S(=O)(O)C1CCC(O)C2[N-]CCCC21.O=S(=O)(O)C1CCC(O)C2[N-]CCCC21.[Ni+2]` (stereo not given), the growth inhibition is 27.9% (inactive).

On to `CC(=O)Nc1cc([As](=O)(O)O)ccc1O`, for which the growth inhibition is 31.8% (inactive).

As for `O=[N+]([O-])c1ccc(OCc2ccc(S(=O)(=O)F)cc2Cl)c(Cl)c1`, the growth inhibition was -3.15% (inactive).

Consider `CCOP(=O)(OCC)O/N=C(/C#N)c1ccccc1`, for which the growth inhibition is 18.4% (inactive).

In the case of `CC1(C)C(=O)/C(=N\O)C[C@@]2(C)C1=CC[C@@H]1[C@@H]2CC[C@]2(C)C(=O)/C(=N/O)C[C@@H]12`, the growth inhibition is -0.05% (inactive).

For the compound `CC(=O)OCC1OC([Se-])C(OC(C)=O)C(OC(C)=O)C1OC(C)=O.N#CCC[PH+](CCC#N)CCC#N.[Au+]` (stereo not given), the growth inhibition was -4.55% (inactive).

`c1ccc(C(c2ccccc2)C2CCNCC2)cc1`: the growth inhibition was 3.2% (inactive).

`O=CC1(c2ccccc2)CCNCC1`: the growth inhibition was 15.5% (inactive).

For `CCOC(=O)/C=C1/C=C(C)CC(C)(C)C1` (tested in a mixture with another compound), the growth inhibition was -9.1% (inactive).

In the case of `O=C1OC(c2ccccc2)(c2ccccc2)C(=O)OC1(c1ccccc1)c1ccccc1`, the growth inhibition is 7.7% (inactive).

Take `CCOc1ccccc1C=C(C#N)C#N`: the growth inhibition was 19.1% (inactive).

`CC(=O)Nc1cc([As]=O)ccc1O` (stereo not given): the growth inhibition is 31.8% (inactive).

Regarding `CCC1(CC)C(=O)NC(=NCCCC(N)C(=O)O)NC1=O` (stereo not given), the growth inhibition is 8.15% (inactive).

For `O=[As](c1ccccc1)(c1ccccc1)c1ccc(Br)cc1`, the growth inhibition was 12.2% (inactive).

`C[N+]1([O-])C2CCC1CC(O)C2` (stereo not given): the growth inhibition is 1.45% (inactive).

For the compound `CC(Br)C(=O)C(CCN(C)C)(c1ccccc1)c1ccccc1` (stereo not given), the growth inhibition is 7.95% (inactive).

`N#Cc1ccccn1`: the growth inhibition is 12.7% (inactive).

Regarding `C#CC(=O)[O][Sn]([c]1ccccc1)([c]1ccccc1)[c]1ccccc1`, the growth inhibition was 99.3% (active).

With `C=CCNCC(O)c1ccccc1` (stereo not given), the growth inhibition is -11.8% (inactive).
